Where “and” joins values, the source holds several entries; their conditions need not be identical. Equal entries are not always repeated. This is part of a sample that, as a whole, favours compounds with a hit. Of some 83,000 tested, about 20% had one in any assay.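 Each cell line was grown in a 96-well plate and treated with one concentration of compound for 48 hours. Values below 10 were considered active.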 Unmarked numbers belong to inactive results. Calls of active or inactive are those of the source.

The assay relates to SF-539 CNS. The assay can be described thus: NCI-60 one-dose screen, 48 h (100 = growth as untreated, 0 = no growth, -100 = all killed). The conditions noted are these: 10 µM unless noted.
`C[n+]1c(/C=C/c2ccc([N+](=O)[O-])cc2)ccc2ccccc21`: the growth is 103%.

`c1ccc2c(c1)Nc1cc3ccccc3cc1N2`: the growth was 39.1%.

As for `CCOC(=O)/C(=C\c1ccc(-c2ccccc2)cc1)C(C)=O`, the growth was 98%.

Consider `NC(N)=N/N=C/c1ccc([N+](=O)[O-])o1`, for which the growth is 104%.

For the compound `CCCCCCCCCCCCCCCC[N+](C)(CCO)Cc1cnc[nH]1` (configuration not stated), the growth is -54.3% (active).

For `COC(=O)c1nc(=S)[nH]c(C(=O)OC)c1C(=O)c1ccc2ccccc2c1`, the growth is 92.5%.

Consider `CCC(=O)Sc1ccccc1C(=O)Nc1ccc(Cl)cc1`, for which the growth was 49.7%.

Regarding `Cc1ccnc(NC(c2ccccc2)c2ccc3cccnc3c2O)c1` (configuration not stated), the growth was 24.7%.

With `CC1SC(=S)N(c2ccc(Cl)cc2)C1=O` (configuration not stated), the growth is 98.5% and 70.7%.

As to `CCN1/C(=C\c2cc[n+](CC)c3ccccc23)C=Cc2ccccc21`, the growth was 7.56% (active).

With `Cc1ccc(C(=Nc2ccccc2)N=P(c2ccccc2)(c2ccccc2)c2ccccc2)cc1`, the growth is -42.9% (active).

For `CC(C)(C)c1ccc(O)c(C2CCCCC2)c1`, the growth was 121%.

For the compound `Cc1ccc(NS(=O)(=O)c2ccc(C)cc2)cc1`, the growth was 111% and 101%.

With `O=C(O)C1C2CC3C(OC(=O)C31)C2Br` (configuration not stated), the growth was 99.5%.

On to `C=CCOc1ccc(N=NC(C#N)C#N)cc1`, for which the growth is 87%.

For `CN(C)c1ccc(C(=C2C=CC(=[N+](C)C)C=C2)c2ccc(N(C)C)cc2)cc1` (tested in a mixture with another compound), the growth was -94.2% (active).

In the case of `O=C(/C=C\c1cc(Br)ccc1O)/C=C/c1cc(Br)ccc1O`, the growth is -49.1% (active).

With `CC(C)c1ccc2nc3ccc(C(=O)NCCN4CCN(c5ccccc5)CC4)cn3c(=O)c2c1`, the growth is 40.8%.

For `O=C(/C=C/C=C/c1ccccc1)c1ccco1`, the growth is 106%.

On to `CC1(C)CC([P+](c2ccccc2)(c2ccccc2)c2ccccc2)=NN1`, for which the growth was 51%.

As for `COC(=O)[C@@]12OC[C@]34[C@H]([C@@H](O)[C@@H]1O)[C@@]1(C)[C@H](O)C(=O)C=C(C)[C@@H]1C[C@H]3OC(=O)C(OC(C)=O)[C@@H]24` (some centres not stated), the growth was -36.7% (active).

As for `Cc1c2ccccc2c(C)c2c1ccc1ccccc12`, the growth is 92.3%.

Turning to `S=C(N/N=C/c1ccccn1)Nc1ccccn1`, the growth is 14.1%.

For `CN(C)C(=O)SC1=C(c2c(Cl)cccc2Cl)C(=O)c2ccccc21`, the growth is 91.1%.

With `CCC(CC)COC(=O)c1ccc(O)c(O)c1`, the growth was 34%.

Turning to `CC1=CC(O)C2CC1C2(C)C` (configuration not stated), the growth is 99.8% and 110%.

For `COc1cc(/C=C(/C)C[N+](=O)[O-])ccc1O`, the growth was 105%.

For `NC1=CC(=O)c2ccccc2C1=O`, the growth was 106%.

With `CCN(CC)CCOc1ccc(-c2nc3cc(Cl)ccc3s2)cc1`, the growth is -15.5% (active).

As to `CCOc1ccc(-c2nc3ccc(-c4nc5ccc(N6CCN(C)CC6)cc5[nH]4)cc3[nH]2)cc1`, the growth was -97.9% (active).

Regarding `CNC(=O)N/N=C/c1ccc([N+](=O)[O-])o1`, the growth is 110%.

In the case of `N#CSCc1ccc(CSC#N)c(Cl)c1`, the growth was 58.8%.
